According to a collection of fitness landscapes (doi:10.1126/science.1257360):
Over roughly 140,000 sequences, “enrichment ratio after two sorts for PhoP signalling” has its median near 0; the highest 2% begin near 11. The full list was thinned out, with the highest values kept by preference.

B1: PhoQ; a variant is named by its letters at X, in order, P23837 (parent)
chain: MKKLLRLFFPLSLRVRFLLATAAVVLVLSLAYGMVALIGYSVSFDKTTFRLLRGESNLFYTLAKWENNKLHVELPENIDKQSPTMTLIYDENGQLLWAQRDVPWLMKMIQPDWLKSNGFHEIEADVNDTSLLLSGDHSIQQQLQEVREDDDDAEMTHSVAVNVYPATSRMPKLTIVVVDTIPVELKSSYMVWSWFIYVLSANLLLVIPLLWVAAWWSLRPIEALAKEVRELEEHNRELLNPATTRELTSLVRNLNRLLKSERERYDKYRTTLTDLTHSLKTPLXXLQXXLRSLRSEKMSVSDAEPVMLEQISRISQQIGYYLHRASMRGGTLLSRELHPVAPLLDNLTSALNKVYQRKGVNISLDISPEISFVGEQNDFVEVMGNVLDNACKYCLEFVEISARQTDEHLYIVVEDDGPGIPLSKREVIFDRGQRVDTLRPGQGVGLAVAREITEQYEGKIVAGESMLGGARMEVIFGRQHSAPKDE

Variants of: B1
Test: enrichment ratio after two sorts for PhoP signalling (ratio (wild type AVST 3.29)); higher = more functional
Settings: with PhoP (E. coli)

Variant | enrichment ratio
MSMD | ≤ 0.25
MSWV | 10.2
MSLS | 5.72
MSMI | 23.5
MSMG | 2.86
MSHK | ≤ 0.25
MSML | 14.3
MSNL | ≤ 0.25
DWAP | ≤ 0.25
DRKM | ≤ 0.25
HNAE | ≤ 0.25
LMAI | ≤ 0.25
EHKQ | ≤ 0.25
REPP | ≤ 0.25
MSLE | 3.24
RTWQ | ≤ 0.25
QIWQ | 34.4
WIWQ | ≤ 0.25
QDWQ | ≤ 0.25
MFWQ | ≤ 0.25
MCWQ | ≤ 0.25
MLWQ | ≤ 0.25
QFWQ | ≤ 0.25
MSWQ | 14.5
TGWQ | 22.6
QSWQ | 33.6

Variant | enrichment ratio
KSWQ | ≤ 0.25
SRES | ≤ 0.25
PTVM | ≤ 0.25
GKLF | ≤ 0.25
IMPS | ≤ 0.25
KGLY | ≤ 0.25
FVII | ≤ 0.25
VELP | ≤ 0.25
RMVC | ≤ 0.25
DREF | ≤ 0.25
PGRT | ≤ 0.25
MGGG | ≤ 0.25
MGWQ | 24.5
MRWQ | ≤ 0.25
QLWQ | 11.9
MHWQ | ≤ 0.25
TPWQ | ≤ 0.25
MMWQ | ≤ 0.25
NVWQ | ≤ 0.25
MIWQ | 24.2
REHV | ≤ 0.25
INFD | ≤ 0.25
HGVS | ≤ 0.25
ASTW | ≤ 0.25
ASIE | 0.421
ASIS | 7.49

Variant | enrichment ratio
ASCP | ≤ 0.25
ASCQ | 4.02
KSCK | ≤ 0.25
ASCA | 13.5
ASCV | 18.9
ASQV | 1.45
ASNM | 5.71
ASCK | 22.8
ASIV | 11.4
DLCQ | ≤ 0.25
APTW | ≤ 0.25
NWDH | ≤ 0.25
QMYQ | 7.96
QHMS | ≤ 0.25
VRTV | ≤ 0.25
ADIN | ≤ 0.25
ASCG | 18.9
ASTV | 12.1
AITV | 6.12
YTIN | ≤ 0.25
ASFG | 1.66
ASGG | 4.75
ASDV | ≤ 0.25
ANTV | 16.3
ATIN | 11.9
AHTV | ≤ 0.25

Variant | enrichment ratio
HSQP | ≤ 0.25
RWHM | ≤ 0.25
HETV | 4.78
RMYW | ≤ 0.25
EHNH | ≤ 0.25
VGEA | ≤ 0.25
SAAE | ≤ 0.25
RITI | ≤ 0.25
GKRA | ≤ 0.25
ASIN | 12
KSIA | ≤ 0.25
ASNK | ≤ 0.25
ASIA | 13.9
VRCM | ≤ 0.25
ASCM | 11.6
ASIM | 14.6
ASIR | 0.563
KSIN | ≤ 0.25
TSIA | 2.99
ASVN | 7.54
PHTE | ≤ 0.25
IMWY | ≤ 0.25
TLSA | 7.98
KLEH | ≤ 0.25
ISEL | ≤ 0.25
VMQA | ≤ 0.25

Variant | enrichment ratio
GMPK | ≤ 0.25
ASAE | 5.56
AVTV | 12.1
ASWV | ≤ 0.25
AMTV | 9.95
ASIC | 12.1
MLTV | ≤ 0.25
ASRC | ≤ 0.25
AWTV | ≤ 0.25
ASAV | 11.5
ASTC | 5.39
MNTV | 12.2
TNTV | 10.2
DPKY | ≤ 0.25
MCMW | ≤ 0.25
PTRL | ≤ 0.25
ETSM | ≤ 0.25
LHSW | ≤ 0.25
ASFH | ≤ 0.25
ASIQ | 5.62
VRCC | ≤ 0.25
ASCE | 4.22
ASCI | 19.9
ASII | 12.7
ASCC | 18.2
ASWN | ≤ 0.25

Variant | enrichment ratio
ASCS | 4.46
ASWL | 5.05
ASIT | 9.21
ASIL | 19.5
DFLG | ≤ 0.25
RMGP | ≤ 0.25
MITD | ≤ 0.25
PINH | ≤ 0.25
EKTC | ≤ 0.25
QEPD | ≤ 0.25
ERFK | ≤ 0.25
LKWG | ≤ 0.25
TNVF | ≤ 0.25
ASCL | 20.8
ASPL | 1.12
TARQ | ≤ 0.25
HHQY | ≤ 0.25
SPST | ≤ 0.25
SSST | 12.7
SLST | 2.81
TSST | 15
NSST | ≤ 0.25
KSST | ≤ 0.25
